Read-out in test [1]: Vascular endothelial growth factor receptor 2 (Homo sapiens) (UniProt P35968)
Put plainly: BSK_4H_VEGFRII: BioMAP Diversity Plus: 4H Assay for Vascular endothelial growth factor receptor 2 (VEGFR2) Biomarker Activity (AID 2283031).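 For AC50: cell-surface VEGFR2 protein level quantified by ELISA.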 As to conditions: primary human endothelial cells (HUVEC); actives raise or lower the signal. The gist of the method: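 Primary human umbilical vein endothelial cells (4H system), 24 h exposure; cell-surface VEGFR2 measured by ELISA. Bidirectional fitting versus DMSO; cytotoxicity checked in parallel by SRB total-protein staining.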

Read-out in test [2]: Human Leukocyte Antigen - DR isotype (HLADR), HLA-DRA (gene 3122)
The test can be described thus: BSK_BE3C_HLADR: BioMAP Diversity Plus: BE3C Assay for Human Leukocyte Antigen - DR isotype (HLADR) Biomarker Activity (AID 2283032). As to conditions: primary human bronchial epithelial cells; actives raise or lower the signal. The gist of the method:
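Human primary bronchial epithelial cells in the BE3C system were exposed to chemicals for 24 h, after which HLA-DR levels were quantified by ELISA. Activity was fitted bidirectionally, gain or loss of signal, against DMSO as negative control and baseline.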

Read-out in test [3]: Vascular cell adhesion molecule 1 (VCAM1), VCAM1 (gene 7412)
The test can be described thus: BSK_4H_VCAM1: BioMAP Diversity Plus: 4H Assay for Vascular cell adhesion molecule 1 (VCAM1) Biomarker Activity (AID 2283033).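 For outcome: cell-surface VCAM-1 protein measured by ELISA.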 As to conditions: primary human endothelial cells (HUVEC); actives raise or lower the signal. A digest of the protocol: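 Primary human umbilical vein endothelial cells were exposed to chemicals for 24 h, after which VCAM-1 was quantified by ELISA. Responses were fitted bidirectionally against DMSO as negative control and activity baseline.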

Read-out in test [4]: Interferon-gamma inducible Protein 10 (IP10), CXCL10 (gene 3627)
The test can be described thus: BSK_BE3C_IP10: BioMAP Diversity Plus: BE3C Assay for Interferon-gamma inducible Protein 10 (IP10) Biomarker Activity (AID 2283034). As to conditions: primary human bronchial epithelial cells; actives raise or lower the signal. A digest of the protocol: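 Human primary bronchial epithelial cells were exposed to chemicals for 24 hours, after which IP-10 levels were measured by ELISA. Data were fitted bidirectionally against DMSO, which served as the negative control and activity baseline.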

Read-out in test [5]: Monokine induced gamma interferon (MIG), CXCL9 (gene 4283)
Put plainly: BSK_BE3C_MIG: BioMAP Diversity Plus: BE3C Assay for Monokine induced gamma interferon (MIG) Biomarker Activity (AID 2283035).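 Note: MIG protein measured by ELISA in BE3C cultures after 24 h of dosing.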 As to conditions: primary human bronchial epithelial cells; actives raise or lower the signal. The gist of the method:
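Primary human bronchial epithelial cells treated for 24 h; MIG levels measured by ELISA, fitted bidirectionally versus DMSO. Parallel SRB total-protein staining assessed cytotoxicity.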

Read-out in test [6]: Transforming growth factor beta 1 (TGFb1), TGFB1 (gene 7040)
The test can be described thus: BSK_BE3C_TGFb1: BioMAP Diversity Plus: BE3C Assay for Transforming growth factor beta 1 (TGFb1) Biomarker Activity (AID 2283036). As to conditions: primary human bronchial epithelial cells; actives raise or lower the signal. A digest of the protocol:
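Human primary bronchial epithelial cells (BE3C system) were dosed with chemical and TGF-b1 levels measured by ELISA at 24 h. Activity was fitted bidirectionally relative to DMSO negative control as baseline.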

Read-out in test [7]: Plasminogen activator inhibitor-1 (PAI1), SERPINE1 (gene 5054)
Put plainly: BSK_BE3C_PAI1: BioMAP Diversity Plus: BE3C Assay for Plasminogen activator inhibitor-1 (PAI1) Biomarker Activity (AID 2283037). As to conditions: primary human bronchial epithelial cells; actives raise or lower the signal. The gist of the method:
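Human primary bronchial epithelial cells were exposed to chemical for 24 h, then PAI-1 was quantified by ELISA. Activity was fitted bidirectionally relative to the DMSO negative control baseline.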

Read-out in test [8]: urokinase plasminogen activator (uPA), PLAU (gene 5328)
The test can be described thus: BSK_BE3C_uPA: BioMAP Diversity Plus: BE3C Assay for urokinase plasminogen activator (uPA) Biomarker Activity (AID 2283038).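 For outcome: uPA protein level quantified by ELISA in cell cultures; uPA read one day after compound addition.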 As to conditions: primary human bronchial epithelial cells; actives raise or lower the signal. The gist of the method:
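Primary human bronchial epithelial cells, uPA measured by ELISA 24 h after dosing. Bidirectional change relative to DMSO; cytotoxicity checked in parallel cultures by sulforhodamine B total-protein staining.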

Read-out in test [9]: Urokinase-type plasminogen activator receptor (uPAR), PLAUR (gene 5329)
Put plainly: BSK_BE3C_uPAR: BioMAP Diversity Plus: BE3C Assay for Urokinase-type plasminogen activator receptor (uPAR) Biomarker Activity (AID 2283039).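 For outcome: cells exposed to compound for one day before measurement.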 As to conditions: primary human bronchial epithelial cells; actives raise or lower the signal. A digest of the protocol:
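Primary human bronchial epithelial cells were dosed with chemical and harvested 24 h later; uPAR was quantified by ELISA. Activity was fitted bidirectionally against DMSO as negative control and baseline.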

Read-out in test [10]: Interleukin-6 (IL6), IL6 (gene 3569)
The test can be described thus: BSK_CASM3C_IL6: BioMAP Diversity Plus: CASM3C Assay for Interleukin-6 (IL6) Biomarker Activity for (AID 2283040). As to conditions: primary human coronary artery smooth muscle cells; actives raise or lower the signal.

Read-out in test [11]: Tissue plasminogen activator (tPA), PLAT (gene 5327)
Put plainly: BSK_BE3C_tPA: BioMAP Diversity Plus: BE3C Assay for Tissue plasminogen activator (tPA) Biomarker Activity (AID 2283041).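 Note: tPA level quantified by ELISA one day after compound addition.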 As to conditions: primary human bronchial epithelial cells; actives raise or lower the signal. A digest of the protocol:
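Human primary bronchial epithelial cells were dosed with chemical and tPA biomarker levels measured by ELISA 24 hours later. Activity was fitted bidirectionally against DMSO as negative control and baseline.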

Read-out in test [12]: Interleukin-8 (IL8), CXCL8 (gene 3576)
Put plainly: BSK_CASM3C_IL8: BioMAP Diversity Plus: CASM3C Assay for Interleukin-8 (IL8) Biomarker Activity (AID 2283042).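 Note: IL-8 protein level quantified by ELISA.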 As to conditions: primary human coronary artery smooth muscle cells; actives raise or lower the signal.

Read-out in test [13]: Human Leukocyte Antigen - DR isotype (HLADR), HLA-DRA (gene 3122)
Put plainly: BSK_CASM3C_HLADR: BioMAP Diversity Plus: CASM3C Assay for Human Leukocyte Antigen - DR isotype (HLADR) Biomarker Activity (AID 2283043).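 Note: cell-surface HLA-DR protein level quantified by ELISA.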 As to conditions: primary human coronary artery smooth muscle cells; actives raise or lower the signal.

Read-out in test [14]: Macrophage colony-stimulating factor (MCSF), CSF1 (gene 1435)
The test can be described thus: BSK_CASM3C_MCSF: BioMAP Diversity Plus: CASM3C Assay for Macrophage colony-stimulating factor (MCSF) Biomarker Activity (AID 2283044).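 Note: M-CSF protein amount quantified by ELISA after 24 h exposure.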 As to conditions: primary human coronary artery smooth muscle cells; actives raise or lower the signal.

Read-out in test [15]: Low-density lipoprotein receptor (LDLR), LDLR (gene 3949)
The test can be described thus: BSK_CASM3C_LDLR: BioMAP Diversity Plus: CASM3C Assay for Low-density lipoprotein receptor (LDLR) Biomarker Activity (AID 2283045).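 Note: LDLR protein level on the cell surface quantified by ELISA.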 As to conditions: primary human coronary artery smooth muscle cells; actives raise or lower the signal.

Read-out in test [16]: Monocyte Chemoattractant Protein-1 (MCP1), CCL2 (gene 6347)
The test can be described thus: BSK_CASM3C_MCP1: BioMAP Diversity Plus: CASM3C Assay for Monocyte Chemoattractant Protein-1 (MCP1) Biomarker Activity (AID 2283046).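 Note: MCP-1 level quantified by ELISA 24 h after dosing.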 As to conditions: primary human coronary artery smooth muscle cells; actives raise or lower the signal.

The nature of test [17]: BSK_CASM3C_Proliferation: Cell Proliferation Assessment in the BioMAP Diversity Plus: CASM3C Assay (AID 2283047).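 Note: sulforhodamine B total protein stain as relative cell number at 560 nm; sub-confluent cells exposed 48 h before staining; fitted both ways against DMSO so gain or loss of cell number.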 As to conditions: primary human coronary artery smooth muscle cells.
Read-out in test [18]: Monokine induced gamma interferon (MIG), CXCL9 (gene 4283)
Put plainly: BSK_CASM3C_MIG: BioMAP Diversity Plus: CASM3C Assay for Monokine induced gamma interferon (MIG) Biomarker Activity (AID 2283048). As to conditions: primary human coronary artery smooth muscle cells; actives raise or lower the signal.

Read-out in test [19]: serum amyloid A (SAA), SAA1 (gene 6288)
Put plainly: BSK_CASM3C_SAA: BioMAP Diversity Plus: CASM3C Assay for serum amyloid A (SAA) Biomarker Activity (AID 2283049).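 Note: SAA protein level quantified by ELISA.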 As to conditions: primary human coronary artery smooth muscle cells; actives raise or lower the signal.

Read-out in test [20]: Urokinase-type plasminogen activator receptor (uPAR), PLAUR (gene 5329)
The test can be described thus: BSK_4H_uPAR: BioMAP Diversity Plus: 4H Assay for Urokinase-type plasminogen activator receptor (uPAR) Biomarker Activity (AID 2283030). As to conditions: primary human endothelial cells (HUVEC); actives raise or lower the signal. The gist of the method:
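Human umbilical vein endothelial cells in the 4H system, 24 h after chemical dosing. Cell-surface uPAR measured by ELISA, fitted in both directions versus DMSO; cytotoxicity checked by SRB total protein in parallel cultures.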

In PubChem BioAssay (EPA / NIEHS) one finds outcome and AC50 data, which are given here for 7 compounds.

The structures appear in SMILES notation. Where a structure was tested more than once in an assay, its records may differ in their call. Activity calls are given as the source filed them. Rule for the calls: active = hit-call score of the fitted dose curve at least 0.9, where 1 is the maximum; inactive = score below 0.9.

For the compound `O=C1CCCCCCCCCCCN1`, the result in test [1], in [2], in test [3], in test [4], in test [5] and in [6] was inactive. Also, the result in [7], in test [8], in test [9], in test [10], in test [11] and in test [12] was inactive. The result in test [13], in test [14], in test [15], in test [16], in test [17] and in test [18] was inactive. Besides, in test [19], the result was inactive.
One may read the AC50 as the concentration at which the activity in the assay is half-maximal. Regarding `Oc1c(Cl)cc(Cl)c(Cl)c1Cl`, the AC50 in [20] is 20 µM (active); in [2], 6.25 µM (active); in [3] it was 20 µM (active); in [4], 20 µM (active); in test [7], 7.51 µM (active); in test [8], 6.07 µM (active). Moreover, the AC50 in [9] is 20 µM (active); in [10] it was 383 nM (active). For the same compound, the outcome in test [1], in test [5], in test [6], in test [12], in [13] and in test [14] was inactive. Besides, the result in test [15], in test [16], in test [17], in test [18] and in [19] was inactive.
In the case of `CC(C)[N+](C)(CCOC(=O)C1c2ccccc2Oc2ccccc21)C(C)C`, the result in [20], in test [1], in test [2], in [3], in test [4] and in test [5] was inactive. In addition, the result in test [6], in [7], in [8], in [9], in [10] and in test [12] was inactive. Also, the outcome in test [13], in test [14], in test [15], in [16], in [17] and in [18] was inactive. The outcome in test [19] was inactive.
Take `CC(c1cc(C(C)(C)C)cc(C(C)(C)C)c1O)c1cc(C(C)(C)C)cc(C(C)(C)C)c1O`: the outcome in test [20], in test [1], in [2], in test [3], in [4] and in [5] was inactive. Also, the outcome in test [6], in [7], in test [8], in [9], in [10] and in test [11] was inactive. The outcome in test [12], in test [13], in test [14], in [15], in [16] and in [17] was inactive. For the same compound, the result in [18] and in test [19] was inactive.
As for `CCOC(=O)C1=NN(c2ccc(Cl)cc2Cl)C(C)(C(=O)OCC)C1` (stereo not given), the outcome in test [20], in [1], in [2], in test [3], in test [4] and in test [5] was inactive. The outcome in test [6], in test [7], in test [8], in test [9], in [10] and in [11] was inactive. The result in test [12], in [13], in [14], in test [15], in [16] and in [17] was inactive. Further, the result in [18] and in [19] was inactive.
As to `c1ccc2c(c1)[nH]c1ccccc12`, the outcome in test [1], in [2], in [3], in test [4], in test [5] and in test [6] was inactive. Further, the result in test [7], in test [8], in [9], in test [10], in test [12] and in test [13] was inactive. Besides, the result in test [14], in test [15], in [16], in test [17], in test [18] and in [19] was inactive. Besides, the AC50 in test [4] is 20.1 µM (active).
With `CC/C=C\CCOC(=O)c1ccccc1O`, the AC50 in [20] is 21.1 µM (active); in test [1], 20 µM (active); in test [2] it was 20 µM (active); in [3], 25.1 µM (active); in [10] it was 3970 nM (active); in [13], 32.9 µM (active). The AC50 is 31.6 µM (active) in [14], 14.4 µM (active) in test [15], 20 µM (active) in test [16] and 20 µM (active) in test [19]. Moreover, the outcome in test [4], in test [5], in test [6], in [7], in [8] and in test [9] was inactive. Also, the outcome in test [12], in test [17] and in [18] was inactive.
